Experimental data published in PubChem BioAssay.
Where “and” joins values, the source holds several entries; their conditions need not be identical. Identical values can stand only once. Calls of active or inactive are those of the source. Unless noted, no rule for the calls is given here.

What was measured:
[1] = compound effects on lung adenocarcinoma cell viability – A549, calcein-AM fluorescence, 48 h, basal, profiling panel (AID 1162); settings: higher = more signal; also: test concentration not given here
[2] = compound effects on differentiated 3T3-L1 adipocyte viability – cell-based, 3T3-L1 adipocytes, calcein-AM fluorescence, 48 h, basal, profiling panel (AID 1163); settings: 3T3-L1 adipocytes viability, higher = more signal; also: test concentration not given here
[3] = compound effects on hepatocellular carcinoma cell viability – HepG2, calcein-AM fluorescence, 48 h, basal, profiling panel (AID 1164); settings: higher = more signal; also: test concentration not given here
[4] = compound effects on multiple myeloma cell viability – MM1S, calcein-AM fluorescence, 48 h, basal, profiling panel (AID 1165); settings: higher = more signal;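 also: viability of MM1S multiple myeloma cells under basal unstimulated conditions; test concentration not given here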
[5] = calcein-AM signal in unstimulated myeloma cells – cell-based, calcein-AM fluorescence, 48 h, PK04 Diversity Set, profiling panel (AID 1166); settings: RPMI8226 myeloma viability, higher = more signal;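 also: cells grown under basal conditions without added stimulus; test concentration not given here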
[6] = JC-1 mitochondrial signal, unstimulated HepG2 cells – cell-based, JC-1 fluorescence, 24 h, 100 nL compound, profiling panel (AID 1167); settings: HepG2 mitochondrial potential, higher = more signal; also: test concentration not given here
[7] = JC-1 mitochondrial signal, unstimulated adipocytes – cell-based, JC-1 fluorescence, 3T3-L1 adipocytes, 24 h, 100 nL compound, profiling panel (AID 1168); settings: JC-1 mitochondrial fluorescence, higher = more signal, called active from +8 up or from −8 down; also: test concentration not given here
[8] = JC-1 mitochondrial signal, unstimulated myeloma cells – cell-based, JC-1 fluorescence, RPMI8226, 24 h, 100 nL compound, profiling panel (AID 1169); settings: JC-1 mitochondrial potential fluorescence, higher = more signal; also: test concentration not given here
[9] = JC-1 mitochondrial signal, unstimulated MM1S myeloma – cell-based, JC-1 fluorescence, 24 h, 100 nL compound, profiling panel (AID 1170); settings: MM1S mitochondrial potential, higher = more signal; also: test concentration not given here
[10] = resazurin metabolic signal in A549 cells – cell-based, resazurin fluorescence, 24 h, PK04 Diversity Set, profiling panel (AID 1171); settings: A549 viability, higher = more signal, called active from +8 up or from −8 down; also: test concentration not given here
[11] = resazurin metabolic signal in HepG2 cells – cell-based, resazurin fluorescence, 24 h, PK04 Diversity Set, profiling panel (AID 1172); settings: HepG2 viability, higher = more signal; also: test concentration not given here
[12] = budding yeast growth changes without added modifier – OD600, strain BY4716, 24 h, basal condition, primary screen (AID 1173); settings: S. cerevisiae BY4716 growth, OD600, 24 h; higher = more signal, called active from +8 up or from −8 down
[13] = viability profiling in MM1S myeloma cells – cell-based, resazurin fluorescence, basal, 24 h, PK04 Diversity Set, profiling panel (AID 1174); settings: higher = more signal, called active from +8 up or from −8 down; also: test concentration not given here
[14] = biological target: Dihydroorotate dehydrogenase (quinone), mitochondrial (Plasmodium falciparum (isolate 3D7)) (UniProt Q08210); test: inhibition of P. falciparum DHODH – biochemical, C-terminal His tag, absorbance 600 nm, primary screen (AID 1175); settings: PfDHODH enzyme, DCIP absorbance 600 nm; higher = more signal, called active from +8 up or from −8 down;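 also: recombinant parasite enzyme with a five histidine tag at its C terminus; test concentration not given here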
Sequence of Dihydroorotate dehydrogenase (quinone), mitochondrial (Plasmodium falciparum (isolate 3D7)) (Q08210 whole entry, looked up): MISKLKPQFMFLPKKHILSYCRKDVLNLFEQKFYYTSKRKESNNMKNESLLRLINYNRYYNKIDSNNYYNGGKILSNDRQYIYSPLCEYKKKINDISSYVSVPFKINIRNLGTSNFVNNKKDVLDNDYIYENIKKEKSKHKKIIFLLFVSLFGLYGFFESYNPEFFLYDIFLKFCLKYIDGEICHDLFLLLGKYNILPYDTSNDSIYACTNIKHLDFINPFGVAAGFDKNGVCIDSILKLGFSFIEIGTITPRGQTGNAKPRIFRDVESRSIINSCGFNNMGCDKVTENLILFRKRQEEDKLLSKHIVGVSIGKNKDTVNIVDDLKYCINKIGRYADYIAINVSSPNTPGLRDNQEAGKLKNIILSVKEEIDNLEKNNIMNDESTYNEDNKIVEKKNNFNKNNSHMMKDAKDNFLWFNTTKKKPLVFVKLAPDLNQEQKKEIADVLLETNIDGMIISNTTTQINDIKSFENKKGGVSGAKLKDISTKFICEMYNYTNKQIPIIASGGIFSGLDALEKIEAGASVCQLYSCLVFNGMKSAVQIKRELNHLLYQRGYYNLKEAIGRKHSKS

[15] = inhibition of PAO1 biofilm formation – strain PAO1, LB-PBS medium, absorbance 600 nm, primary screen (AID 1176); also: test concentration not given here; settings: P. aeruginosa PAO1 growth/biofilm, A600, 12 h; higher = more signal
[16] = growth modulation of vineyard yeast isolate – strain RM11-1a, OD600, basal, 24 h, primary screen (AID 1177);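 also: cultures grown under basal conditions with no added stressor; test concentration not given here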; settings: S. cerevisiae RM11-1a growth, OD600, 24 h; higher = more signal, called active from +8 up or from −8 down
[17] = growth of efflux-deficient E. coli DRC39 – strain DRC39, OD650, 24 h, E. coli filamentation inducers, primary screen (AID 1178);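 also: growth measured as culture turbidity by optical density at 650 nm; test concentration not given here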; settings: E. coli DRC39 acrAB, higher = more signal, called active from +8 up or from −8 down
[18] = growth of efflux-deficient E. coli DRC39 – strain DRC39, OD650, 48 h, E. coli filamentation inducers, primary screen (AID 1179);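 also: screen aims at cell division blockers that make cells filament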; settings: E. coli DRC39 delta-acrAB growth, higher = more signal, called active from +8 up or from −8 down
[19] = viability profiling in RPMI8226 myeloma cells – cell-based, resazurin fluorescence, basal, 24 h, PK04 Diversity Set, profiling panel (AID 1180); settings: higher = more signal;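 also: RPMI8826 multiple myeloma cell line at 5000 cells per well; test concentration not given here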
[20] = biological target: E3 ubiquitin-protein ligase XIAP (Homo sapiens) (UniProt P98170); test: small molecules binding XIAP protein – biophysical, small-molecule microarray, fluorescence 635 nm, primary screen (AID 1181); settings: higher = more signal;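 also: score merges 667 nm emission and signal to noise over triplicate slides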
Sequence of E3 ubiquitin-protein ligase XIAP (Homo sapiens) (P98170 whole entry, looked up): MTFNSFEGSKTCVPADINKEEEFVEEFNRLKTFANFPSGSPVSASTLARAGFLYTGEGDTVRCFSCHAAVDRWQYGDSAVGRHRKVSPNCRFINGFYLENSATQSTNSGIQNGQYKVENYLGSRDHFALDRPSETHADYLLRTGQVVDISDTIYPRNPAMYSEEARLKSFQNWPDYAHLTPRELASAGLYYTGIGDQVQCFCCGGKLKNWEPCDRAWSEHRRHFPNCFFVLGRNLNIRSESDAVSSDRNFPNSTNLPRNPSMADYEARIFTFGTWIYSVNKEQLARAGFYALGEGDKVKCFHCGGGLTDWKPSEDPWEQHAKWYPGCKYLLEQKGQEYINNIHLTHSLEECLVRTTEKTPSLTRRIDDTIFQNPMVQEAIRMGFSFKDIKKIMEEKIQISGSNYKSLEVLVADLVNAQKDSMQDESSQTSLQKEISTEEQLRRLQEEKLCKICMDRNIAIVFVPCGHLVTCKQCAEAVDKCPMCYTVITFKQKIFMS

Compound	z-score [1]	z-score [2]	z-score [3]	z-score [4]	z-score [5]	z-score [6]	z-score [7]	z-score [8]	z-score [9]	z-score [10]	z-score [11]	z-score [12]	z-score [13]	composite z-score [14]	z-score [15]	z-score [16]	z-score [17]	z-score [18]	z-score [19]	composite z-score [20]
C=CCN(C(=O)C1N(CCCCCCO)C(=O)C2C(C(=O)O)C3C=CC21O3)c1ccc(OC)cc1 (stereo not given)	1.37 and 0.282	0.743 and -0.0063	-0.46 and 0.428	0.315 and -1.1	0.432 and 0.269	0.113 and -0.546	0.74 (inactive) and 0.861 (inactive)	-0.875 and -0.0778	1.02 and 1.2	1.09 (inactive) and 0.416 (inactive)	0.831 and 0.525	-2.35 (inactive) and -2.45 (inactive)	1.04 (inactive) and -0.294 (inactive)	-1.78 (inactive) and -2.48 (inactive)	-0.401 (inactive)	-1.53 (inactive) and -0.292 (inactive)	1.15 (inactive) and 0.43 (inactive)	1.16 (inactive) and 0.716 (inactive)	1.37 and 0.372	-0.0492 and 0.0972
CCOC(=O)c1ccc(NC(=O)O[C@H]2[C@H](OC(=O)Nc3ccccc3)[C@H](OC(=O)Nc3ccccc3)[C@@H](OC)O[C@@H]2CO)cc1	-0.299 and -1.3	0.207 and 0.7	-1.02 and -1.9	-1.08 and -3.02	-0.636 and -3.24	-0.171 and -1.02	1.31 (inactive) and -0.302 (inactive)	-0.396 and -0.968	-0.45 and -1.27	-1.11 (inactive) and -3.2 (inactive)	-1.03 and -1.82	0.645 (inactive) and -0.301 (inactive)	-1.75 (inactive) and -3.01 (inactive)	-0.299 (inactive) and -0.597 (inactive)	2.37 (inactive) and 1.74 (inactive)	2.14 (inactive) and 0.971 (inactive)	-0.468 (inactive) and 0.363 (inactive)	0.496 (inactive) and -0.189 (inactive)	-1.53 and -2.7	0.23 and 0.108
C=CCN(C(=O)C1N(CCOCCO)C(=O)C2C(C(=O)O)C3C=CC21O3)C(C)(C)C (stereo not given)	-0.186 and -0.328	0.0948 and -1.23	0.108 and 0.442	1.01 and 0.916	-0.114 and 0.817	-0.58 and -0.767	-0.693 (inactive) and -0.523 (inactive)	-0.691 and 0.591	1.93 and 0.501	0.161 (inactive) and -0.73 (inactive)	0.0542 and -0.741	-0.0565 (inactive) and 0.494 (inactive)	-0.2 (inactive) and -1.16 (inactive)	0.256 (inactive) and 1.36 (inactive)	-0.0558 (inactive) and 0.578 (inactive)	-0.0478 (inactive) and -0.166 (inactive)	-0.335 (inactive) and -0.685 (inactive)	-0.664 (inactive) and -0.923 (inactive)	-0.244 and -1.69	0.0009 and -0.0369
